Source: PubChem BioAssay (National Center for Advancing Translational Sciences (NCATS))
VDR inhibitor: inhibitors of human vitamin D receptor. VDR-SRC2-3 peptide fluorescence polarization, 2 h. Potency, µM, inactives show max response, negative = inhibition, actives largely listed as inhibitors. actives 0.93% (n = 400,000); further: on the % scale 0 is the no-effect control and ±100 the full control effect
Target sequence (P11473 whole entry, looked up): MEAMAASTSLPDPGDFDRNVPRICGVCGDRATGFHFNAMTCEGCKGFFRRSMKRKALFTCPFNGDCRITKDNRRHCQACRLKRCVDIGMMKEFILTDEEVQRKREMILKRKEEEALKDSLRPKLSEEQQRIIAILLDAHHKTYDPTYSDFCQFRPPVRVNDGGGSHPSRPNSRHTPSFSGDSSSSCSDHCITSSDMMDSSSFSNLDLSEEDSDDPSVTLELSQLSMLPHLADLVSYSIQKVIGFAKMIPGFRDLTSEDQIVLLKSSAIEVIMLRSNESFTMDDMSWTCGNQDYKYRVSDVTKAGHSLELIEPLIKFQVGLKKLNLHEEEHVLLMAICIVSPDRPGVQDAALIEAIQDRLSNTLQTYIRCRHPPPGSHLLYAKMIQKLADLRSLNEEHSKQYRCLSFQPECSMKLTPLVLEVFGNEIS
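Signal is fluorescence polarization, reporting how far test compounds block the interaction of VDR with the SRC2-3 coregulator peptide after a 2 h room-temperature incubation.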
BAZ2B inh: BAZ2B (human) inhibition; Q9UIF8; AlphaScreen BAZ2B-H3K14Ac peptide displacement; Potency, µM (doses to about 114 µM), for inactives: at the highest dose activity change, negative = inhibition, hits mostly inhibitors; actives 4.4% (n = 360,000); further: on the % scale 0 is the no-effect control and ±100 the full control effect; nearly all actives have a fitted effect of over 60% in size
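Inhibition is scored as reduced AlphaScreen emission. The BAZ2B/b-H3(5-23)K14Ac complex (50 nM each) in PBS pH 7.4, 0.01% Tween-20 meets compound (up to 110 uM) for 30 min at RT before bead addition.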
JMJD2A Tudor inh: JMJD2A Tudor domain (human) inhibition; O75164; AlphaScreen JMJD2A-Tudor / H3K4me3 peptide binding; Potency, µM (doses to about 114 µM), inactives show at the highest dose activity change, negative = inhibition, hits mostly inhibitors; actives 4.4% (n = 390,000); AID 504339; further: on the % scale 0 is the no-effect control and ±100 the full control effect; nearly all actives have a fitted effect of over 50% in size
L3MBTL1 inh: inhibitors of human L3MBTL1 | Q9Y468 | AlphaScreen L3MBTL1–H3K9me1 peptide binding | Potency, µM (doses to about 57.1 µM), for inactives: at the highest dose activity, negative = inhibition, actives largely listed as inhibitors | actives 0.66% (n = 230,000) | AID 485360; further: on the % scale 0 is the no-effect control and ±100 the full control effect; nearly all actives have a fitted effect of over 60% in size
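L3MBTL1 50 nM + b-AHA-H3(1-15)K9me1 75 nM, 30 min RT; compound added, 30 min RT; streptavidin donor/Ni-chelate acceptor beads 10 ug/mL each final, 30 min RT dark; AlphaScreen read.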
PLK1 PBD block: inhibitors of human PLK1 polo-box domain binding | AID 720504 | Plk1 PBD binding of FITC phosphopeptide, fluorescence polarization | P53350 | actives 2.8% (n = 360,000) | Potency, µM, for inactives: max response, negative = inhibition, hits mostly inhibitors; further: series mostly up to about 57 µM; on the % scale 0 is the no-effect control and ±100 the full control effect; nearly all actives have a fitted effect of over 65% in size
HP1b chromo inh: inhibitors of HP1-beta chromodomain binding to methylated histone tails | actives 0.56% (n = 390,000) | AlphaScreen HP1-beta / biotin-H3K9me3 peptide binding | P83916 | Potency, µM (titrated, usually from 114 µM), without a hit: top-dose activity change, negative = inhibition, actives largely listed as inhibitors; further: nearly all actives have a fitted effect of over 70% in size
Target sequence (P83916 whole entry, looked up): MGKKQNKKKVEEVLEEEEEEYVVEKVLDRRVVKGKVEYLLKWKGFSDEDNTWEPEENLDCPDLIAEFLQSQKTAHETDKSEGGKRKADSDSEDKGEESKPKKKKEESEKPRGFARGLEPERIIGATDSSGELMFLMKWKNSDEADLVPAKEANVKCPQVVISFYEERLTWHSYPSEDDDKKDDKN
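AlphaScreen: HP1-beta (50 nM) preformed 30 min with biotin-H3(1-18)K9me3 peptide (50 nM) in PBS pH 7.4, 0.01% Tween-20. Compound added for 30 min at RT, then streptavidin donor/nickel chelate acceptor beads (10 ug/mL) for 30 min.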
* = called active by the depositor; ? = inconclusive; nt = no result given; ! = not active in a repeat; [ ] = another dose, or the depositor's remark. Compounds with a hit are over-represented: about 6.9% of the library has one in this group of screens. The call rests on the fitted dose curve; in most records, active means well fitted curve in the direction sought with a large enough effect; inconclusive means small, poorly fitted or top-dose-only effect, or another doubt; inactive means no such curve, though single readings can be large; an effect the other way counts as inactive or inconclusive. Potency means the concentration at half of the fitted maximal effect.

SMILES	VDR inhibitor	BAZ2B inh	JMJD2A Tudor inh	L3MBTL1 inh	PLK1 PBD block	HP1b chromo inh
N[C@H](C(=O)O)c1nn[nH]n1	1%	nt	nt	nt	nt	nt
O=[N+]([O-])C1C(c2ccccc2)=NOC1c1ccccc1O (stereo unspecified)	-1%	-5%	-24%	-6%	-3%	40%
Nc1cc(-c2ccc(Br)cc2)nn1S(=O)(=O)c1cccc2nsnc12	15%	?	?	nt	5%	-13%
Cc1[nH][nH]c(=O)c1C(c1cc(Br)ccc1O)c1c(C)[nH][nH]c1=O	?	-1%	-17%	nt	24µM*	15%
CCOc1ccccc1Nc1nc2ccccc2nc1NS(=O)(=O)c1ccc(Cl)cc1	-7%	4%	-4%	nt	nt	22%
O=C(N/N=C\c1ccc(O)c([N+](=O)[O-])c1)C1COc2ccccc2O1 (stereo unspecified)	-6%	-19%	-6%	-14%	-2%	15%[57 µM]
NS(=O)(=O)c1ccc(NC(=S)N2CCN(C(=O)C3CCCO3)CC2)cc1 (stereo unspecified)	?	-6%	10%	nt	11µM*	-14%
CC1CCN(S(=O)(=O)c2cc(F)ccc2CN2C(=O)c3cccnc3C2=O)CC1	-1%	56µM*	-2%	nt	2%	56%
CCOc1ccc(NC(=O)c2cccc3ccccc23)cc1	-6%	4%	-21%	-4%	-7%	27%
CCOC(=O)c1cccc(NC(=O)CC(c2ccc(F)cc2)N2Cc3ccccc3C2=O)c1 (stereo unspecified)	22%	1%	-2%	nt	nt	31%
c1coc(CNc2nc3ccccc3s2)c1	4%	-14%	-19%	nt	-1%	6%
COC(=O)c1cc(Br)c(=O)n(CCc2ccccc2)c1	9%	1%	11%	1%	5%	35%
CC(C)CCN1C(=O)CSCC1(C)C(=O)Nc1ccc2c(c1)OCCO2 (stereo unspecified)	nt	nt	nt	nt	-4%	nt
CCOc1ccc(-c2nc(C#N)c(N3CCCCCC3)o2)cc1	-14%	11µM*	35µM*	-30%	-13%	?
O=C(NCc1ccccn1)C(=O)N/N=C/c1ccccc1O	16%	40µM*	25µM*	nt	-10%	53%
Cc1ccc(S(=O)(=O)ON2C(=O)c3cccc4cccc(c34)C2=O)cc1	1%	-2%	-24%	0%	-11%	54%
COc1cccc(/C=N/NC(=O)Cn2cnc3c2c(=O)n(C)c(=O)n3C)c1	?	1%	56µM*	12%	24µM*	1%
Nn1c(C2COc3ccccc3O2)n[nH]c1=S (stereo unspecified)	?	?	8.9µM*	-9%	17µM*	-17%
Cc1ccn2c(NCc3ccccc3)c(-c3cccs3)nc2c1	2%	?	?	-9%	-7%	-2%
CC(=O)CSc1ncnc2sc3c(c12)CCC(C)C3 (stereo unspecified)	-2%	6%	23%	10%	24µM*	51%
NNC(=O)c1[nH]c2ccc(Cl)cc2c1-c1ccccc1	79µM*	-9%	-19%	-19%	-13%	36%
Cc1nc2c(C#N)c[nH]n2c(=O)c1CCO	28µM*	?	-21%[11.4 µM]	nt	9.5µM*	5%
COc1ccc(Cl)cc1NC(=S)N1CCN(c2ccccn2)CC1	-4%	4%	-10%	1%	-7%	15%
Cc1nc(N=Nc2cc(S(=O)(=O)O)c3cc([N+](=O)[O-])cc(S(=O)(=O)O)c3c2)c(COP(=O)(O)O)c(C=O)c1O	40µM*!	nt	nt	nt	nt	nt
CCOC(=O)c1c(=O)n(O)c2ccc(OC)cc2[n+]1[O-]	12%	?	50µM*	nt	-13%	3%
SMILES	VDR inhibitor	BAZ2B inh	JMJD2A Tudor inh	L3MBTL1 inh	PLK1 PBD block	HP1b chromo inh
CC(C)C(=O)N(c1ccc2oc(=O)sc2c1)S(=O)(=O)c1ccccc1	79µM*	-32%	?	nt	-11%	19%
CCOC(=O)c1ccc(NC(=O)CC2C(=O)N(c3ccccc3)C(=O)N2Cc2ccc(C)cc2)cc1 (stereo unspecified)	-10%	-12%	-11%	nt	nt	32%
CC[C@H](C)[C@H](NC(=O)[C@@H]1CCCN1C(=O)[C@H](C)NC(=O)[C@H](CC(N)=O)NC(=O)[C@@H]1CCCN1C(=O)[C@@H]1CCCN1C(=O)[C@H](CCCN=C(N)N)NC(=O)[C@H](Cc1ccc(O)cc1)NC(=O)[C@H](C)NC(=O)[C@@H]1CCCN1C(=O)[C@@H]1CCCN1C(=O)[C@@H](N)[C@@H](C)O)C(=O)N[C@@H](CC(C)C)C(=O)O	3%	nt	nt	nt	nt	nt
C=C1C(=O)OC2CC1C(OC(C)=O)CC(C)=CCCC(C)=CCC[C@@]2(C)O (stereo partly specified)	35µM*	nt	nt	nt	nt	nt
CC(C(=O)C12CC3CC(CC(C3)C1)C2)N1CCOCC1 (stereo unspecified)	?	8%	?	9%	21µM*	6%
O=C(CNC(=O)c1nc[nH]c1C(=O)N1CCNCC1)OCc1ccccc1	-3%	50µM*	50µM*	7%	5%	27%
Cc1ccc(Nc2nc3ccccc3c(=O)[nH]2)cc1C	2%	4%	-6%	nt	1%	25%
COC(=O)C1=C(C)NC(=O)/C1=C\c1cc(C)n(-c2cccc(C)c2)c1C	1%	40µM*	45µM*	nt	-4%	20µM*
O=C(O)c1csc(N/N=C/c2ccc(Br)cc2)n1	-23%	79µM*	-20%	-18%	?	30%
CNc1nc(Cl)c(SC)c(N2CCOCC2)n1	6%	-9%	-2%	-4%	-12%	38%
N#C/C(=C/c1ccc(O)c(O)c1)C(=O)NCc1ccc(Cl)cc1	-8%	35µM*	13µM*	nt	-11%	28µM*
COc1cc(OC)cc(C(=O)NCC(=O)OCC(=O)N2c3ccccc3NC(=O)C2(C)C)c1	4%	?	-16%	-8%	-16%	1%
CC(C)OCCCn1c(=O)c2ccccc2n2c(-c3ccc(F)cc3)nnc12	3%	?	?	nt	nt	-1%
COc1cccc(-c2nc(NC3CCCC3)c3ccccc3n2)c1O	7%	35µM*	?	nt	-7%	-16%
CC(C)C(c1nnnn1C(C)(C)C)N1CCN(c2cccc(Cl)c2)CC1 (stereo unspecified)	-3%	-3%	-25%[11.4 µM]	-3%	3µM*	-13%
COc1ccc(NC(=O)C(C)Sc2ccccc2)cc1 (stereo unspecified)	0%	-10%	-1%	nt	0%	23%
COc1ccc(-c2noc(CSc3nnc(-c4ccncc4)n3-c3ccccc3)n2)cc1	13%	-19%	-18%	nt	nt	73%
Cc1cc(Cl)ccc1NC(=O)CCC(=O)O	-16%	5%	-14%	6%	2%	38%
Oc1ccc(-c2cn3c(n2)SCC3)cc1O	-14%	?	11µM*	nt	24µM*	?
CCN(CC)Cc1cc2ccccc2c2c1COC2	7%	-4%	-2%	-7%	-12%	44%
O=C(Nc1nnc(-c2ccco2)o1)c1ccc(S(=O)(=O)N2CCCCC2)cc1	nt	nt	nt	nt	6%	nt
COC(=O)c1ccc2nc(-c3cccc(Cl)c3)c(Cc3cccc(F)c3)n2c1	nt	nt	nt	nt	2%	nt
Cc1ccc(CNC(=O)C2CCN(Cc3nc(-c4ccccc4C)oc3C)CC2)cc1	-7%	-16%	-16%	nt	nt	25%
